Records with an inconclusive call do not appear. The source made the active and inactive calls. The call rests on the fitted dose curve; in most records, active means well fitted curve in the direction sought with a large enough effect; inconclusive means small, poorly fitted or top-dose-only effect, or another doubt; inactive means no such curve, though single readings can be large; an effect the other way counts as inactive or inconclusive.
How the values were obtained:
[1] = NS1 protein of Zika virus - qHTS assay to identify small molecule inhibitors in human HEK 293 cells (AID 1347053); further: series mostly up to about 46 µM; nearly all actives have a fitted effect of over 55% in size
Procedure, shortened: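 Inhibition of NS1 expression was scored in HEK 293 cells given compound 1 h ahead of MR766 virus (MOI = 0.5). Following 24 h at 37 C, two anti-NS1 antibodies generated a TR-FRET signal, scaled between uninfected and infected controls.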

[2] = qHTS of pediatric cancer cell lines to identify multiple opportunities for drug repurposing: Primary screen for TC32 cells (AID 1347089); further: nearly all actives have a fitted effect of over 60% in size
Procedure, shortened: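 Luminescent ATP read-out (CellTiter-Glo) of metabolically active TC32 cells after 48 h exposure. Concentration-response curves came from 11-point (MIPE, 0.78 nM–46 µM) or 8-point (NPC, 0.59 nM–46 µM) primary titrations; follow-up used 11 points.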

[3] = qHTS of pediatric cancer cell lines to identify multiple opportunities for drug repurposing: Primary screen for DAOY cells (AID 1347090); further: series mostly up to about 46 µM; nearly all actives have a fitted effect of over 55% in size
Procedure, shortened: (§1)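 Eight- or eleven-point concentration series, 48 h treatment at 37 degrees C in growth media; readout CellTiter-Glo luminescence. Potency and efficacy were taken from the concentration-response curves.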

[4] = qHTS of pediatric cancer cell lines to identify multiple opportunities for drug repurposing: Primary screen for SJ-GBM2 cells (AID 1347091)
Procedure, shortened: as §1

[5] = qHTS of pediatric cancer cell lines to identify multiple opportunities for drug repurposing: Primary screen for A673 cells (AID 1347092); further: nearly all actives have a fitted effect of over 45% in size
Procedure, shortened: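 Cell viability of A673 measured by CellTiter-Glo ATP luminescence after 48 hours compound exposure. Dilution series spanned 0.78 nM to 46 µM (MIPE, 11-point) or 0.59 nM to 46 µM (NPC, 8-point); bortezomib 2.3 uM positive control.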

Measured: Potency

O=C(c1ccccc1)c1ccccc1
inactive: all assays above

CC(COc1ccccc1)NN (stereo not given)
inactive: all assays above

CCCC(CCC)(C(=O)OCC)C(=O)OCC
inactive: all assays above

O=[N+]([O-])c1nccn1CO[C@@H](CO)[C@H](O)CO
inactive: all assays above

CC(=O)/C=C/C=C1/C2CCC(C2)C1(C)C (stereo not given)
inactive: all assays above

Cc1cccc(C)c1NC(=O)c1ccc(N)cc1
inactive: all assays above

CC(=O)[C@@]1(O)CC[C@H]2[C@@H]3C[C@H](C)C4=CC(=O)CC[C@]4(C)[C@H]3CC[C@@]21C
inactive: all assays above

CN1C(CSCC(F)(F)F)Nc2cc(Cl)c(S(N)(=O)=O)cc2S1(=O)=O (stereo not given)
inactive: all assays above

CCN(CC)CC(=O)OCC(=O)[C@@]1(O)CC[C@H]2[C@@H]3CCC4=CC(=O)CC[C@]4(C)[C@H]3[C@@H](O)C[C@@]21C
inactive: all assays above

O=C(O)CCCC[P+](c1ccccc1)(c1ccccc1)c1ccccc1
inactive: all assays above

Cc1nc(C2CCCCC2)c(-c2ccc(S(N)(=O)=O)c(F)c2)o1
inactive: all assays above

CNC(=O)c1cnn(-c2nc(N)c3ncn([C@@H]4O[C@H](CO)[C@@H](O)[C@H]4O)c3n2)c1
inactive: all assays above

CCCc1ncc(C(=O)O)s1
inactive: all assays above

CCOC(=O)c1ccc(O)c(O)c1
inactive: all assays above

Cc1ncc([N+](=O)[O-])n1C
inactive: all assays above

C/C(=C1\CCOC(=O)S1)N(C=O)Cc1cnc(C)nc1N
inactive: all assays above

CC(=O)N(CC(O)CO)c1c(I)c(C(=O)NCCO)c(I)c(C(=O)NCC(O)CO)c1I (stereo not given)
inactive: all assays above

COCCc1ccc(OCC2CO2)cc1 (stereo not given)
inactive: all assays above

COc1cc(NS(=O)(=O)c2ccc(N)cc2)nc(C)n1
inactive: all assays above

CCC(=O)O[C@H]1[C@H](O[C@@H]2[C@@H](C)[C@H](O[C@H]3C[C@@](C)(OC)[C@@H](O)[C@H](C)O3)[C@@H](C)C(=O)O[C@H](CC)[C@@](C)(O)[C@H](O)[C@@H](C)C(=O)[C@H](C)C[C@@]2(C)O)O[C@H](C)C[C@@H]1N(C)C
inactive: all assays above

CCN1CCCC1CN (stereo not given)
inactive: all assays above

Cc1ccc(Cl)c(OCC(O)CNC(C)(C)C)c1 (stereo not given)
inactive: all assays above

O=C1CC2(CCCC2)CC(=O)N1CCNCC1COc2ccccc2O1 (stereo not given)
inactive: all assays above

CCOC(=O)[C@H](CCc1ccccc1)N[C@@H](C)C(=O)N(CC(=O)O)C1Cc2ccccc2C1
inactive: all assays above

Cc1oc(=O)oc1COC(=O)[C@@H]1N2C(=O)[C@@H](NC(=O)[C@H](N)c3ccccc3)[C@H]2SC1(C)C
inactive: all assays above

O=C1c2ccccc2CCc2ccccc21
inactive: all assays above

CCOC(=O)NNc1nncc2ccccc12
inactive: all assays above

CCCCC(=O)OCC(=O)[C@H]1[C@H](C)C[C@H]2[C@@H]3C[C@H](F)C4=CC(=O)C=C[C@]4(C)[C@@]3(F)[C@@H](O)C[C@@]21C
inactive: all assays above

Cc1ccc(/C=N/n2c(-c3ccccc3)csc2=S)cc1
inactive: all assays above

From PubChem BioAssay (NCATS)
